# Source: PubChem BioAssay
# MRP-1 activ: H69AR viability gain despite doxorubicin, primary screen, MRP-1 activator project, H69AR cells, CellTiter-Glo; viability rescue; viability increase, % at 10 µM; 140,000 tested, 0.61% active;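 active = viability gain under doxorubicin at or above a set limit, the compound median plus 3 SD, cut at about 4.7% in these data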;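 note: MRP-1 overexpressing cells given doxorubicin 25 µM after compound pretreatment; 18-22 h compound pretreatment then 72 h with doxorubicin before readout; 0% = doxorubicin-only wells and 100% = vehicle-treated cells without doxorubicin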
# SDO1 yeast rescue: growth rescue of sdo1-depleted yeast, primary screen, S. cerevisiae, bone marrow failure model; S. cerevisiae sdo1-depleted JHY4D growth rescue, OD600 30 h; stronger effect = higher value; pdr5 snq2 efflux-pump mutant strain; z-score at 10 µM; 140,000 tested, 0.21% active; AID 817, 2007;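 active = z-score above 3 at both the 24 hr and the 30 hr optical density reads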;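 note: z-score against mean and SD of all compound wells on the same plate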
# MRP reversal: reversal of MRP1-mediated doxorubicin resistance, primary screen, H69AR cells, doxorubicin co-treatment. H69AR cells + 2 uM doxorubicin, CellTiter-Glo, 72 h. differential viability (reversal), % at 10 µM. 85,000 tested, 0.04% active. AID 602, 2007;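 active = viability drop by adding the cancer drug above about 55%, with treated viability meeting a 40% cutoff, limit read from the data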;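 note: viability without doxorubicin minus viability with 2 µM doxorubicin for each compound; larger differential means the compound sensitizes cells more to doxorubicin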
# IL1B NFkB pot: enhancers of NFkB p65 translocation in HUVEC – imaging, IL-1B stimulus, high-content imaging, primary screen; HUVEC IL-1B NFkB p65 nuclear translocation imaging; activation, % at 2 µM; 94,000 tested, 0.3% active;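 active = activation above 40%, about the mean plus 3 SD, also judged a hit on visual image review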;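 note: percent activation is computed from the nuclear over cytoplasmic p65 intensity ratio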
# IL1B cytotox: cytotoxicity in IL-1B stimulated HUVEC, primary screen, cytotoxicity control for IL-1B NFkB translocation project, imaging, Hoechst nuclear count, IL-1B stimulus; cell count reduction, % at 2 µM; AID 845, 2007; HUVEC cell count loss; 94,000 tested, 0.41% active;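 active = cell count reduction more than 3 SD above the screen-wide mean, cut at about 70% in these data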;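 note: normalized per plate to untreated control cells as the no-loss baseline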
# IL1B NFkB inh: inhibitors of IL-1B driven NFkB p65 nuclear import, primary screen, imaging, HUVEC, IL-1B stimulus, high-content imaging. HUVEC IL-1B NFkB p65 nuclear translocation imaging. inhibition, % at 2 µM. 94,000 tested, 0.43% active;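 active = inhibition above about 30% together with a positive call from visual inspection of the well image, limit read from the data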;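 note: nuclear over cytoplasmic p65 intensity ratio measured by imaging; 0% = IL-1B stimulated DMSO wells and 100% = unstimulated DMSO wells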
# * = called active by the depositor; . = no result given. Only some compounds are listed: those with a hit (about 1.4% of all), similar ones and a draw of the others.
SMILES,MRP-1 activ,SDO1 yeast rescue,MRP reversal,IL1B NFkB pot,IL1B cytotox,IL1B NFkB inh
Cc1nc(C)c(C(=O)NNS(=O)(=O)c2ccccc2)s1,5.2*,-0.39,.,.,.,.
Cc1ccc(S(=O)(=O)CCC(=O)OC(C)C(=O)c2c(C)[nH]c3ccccc23)cc1 (stereo not given),-1,-0.19,.,.,.,.
Cc1ccc(C(C[N+](=O)[O-])c2c(-c3ccccc3O)[nH][nH]c2=O)cc1 (stereo not given),-5,-1.6,.,.,.,.
CC(C)CCCC(C)NS(=O)(=O)Cc1ccccc1 (stereo not given),0,-0.07,21,24,-8,-24
CCn1cc(C(=O)N2CCN(c3cccc(Cl)c3)CC2)c2cc(OC)c(OC)cc2c1=O,-2,0.03,.,-13,15,13
C(=C1/CCCC2=C1Nc1ncnn1C2c1ccccc1)/c1ccccc1 (stereo not given),-5,-1.8,0,-38,17,38*
COc1ccc(NC(=O)CC2C(=O)N(c3ccc(F)cc3)C(=S)N2NC(=O)c2ccccc2)cc1 (stereo not given),6.4*,0.53,.,.,.,.
CCNC(=O)CN(CCc1ccccc1)S(=O)(=O)c1ccc(OC)cc1,-1,-0.25,-1,-6,6,6
COc1cccc(C(=O)Oc2cc(N)n(S(=O)(=O)c3ccc(C)cc3)n2)c1OC,1,-0.34,-10,-33,-4,32*
CCOc1ccccc1C(=O)OCC(=O)Nc1ccc(OC(F)F)cc1,14*,-1.4,.,-11,-17,11
Cc1cccc(OCCNC(=O)c2ccc(Oc3ccc(C(F)(F)F)cc3[N+](=O)[O-])cc2)c1,8.2*,-1.3,.,15,-84,-15
c1ccc2c(c1)Nc1nccnc1S2,5.1*,0.11,.,.,.,.
COc1ccc(C(CC(=O)c2ccccc2)S(=O)(=O)c2ccc(C)cc2)cc1 (stereo not given),-2,-0.04,.,69*,-17,-69
O=C1CC(C(=O)Nc2ccccc2)C2(CCCC2)O1 (stereo not given),-1,0.71,.,25,4,-24
NC1=NC(=O)CC(C(=O)NCCc2ccccc2)S1 (stereo not given),0,-0.2,-1,-47,2,47*
O=[N+]([O-])c1ccc(N/N=C/c2ccc[nH]2)cc1,-4,-1.2,.,.,.,.
Cc1ccc(CNC(=O)c2ccc(COc3ccccc3)cc2)cc1,3,-0.44,.,.,.,.
Cn1c(=O)oc2cc(S(=O)(=O)N3CCN(Cc4ccc5c(c4)OCO5)CC3)ccc21,-1,-0.2,16,-11,87*,11
CCN(CC)C(=O)CSc1nnc([C@H](CCSC)NC(=O)OC(C)(C)C)o1,-1,0.13,.,-11,-2,11
COC(=O)c1sc2cnccc2c1N,0,2.1,-7,14,78*,-14
CC(C)Cc1nnc(NC(=O)CSc2ncn[nH]2)s1,5.3*,0.11,13,9,-13,-8
O=C(CSCCO)Nc1ccc(C23CC4CC(CC(C4)C2)C3)cc1,-1,-0.55,-15,-8,0,8
O=C(NC(=S)Nc1c(Cl)ccc2nsnc12)c1ccco1,-4,0.61,.,.,.,.
C=CCn1nnc2sc3c(c2c1=O)CCC(C)C3 (stereo not given),1,-0.37,9,-48,-47,48*
COc1ccc(Cc2nn3c(-c4ccccc4Br)nnc3s2)cc1,-2,-2,2,20,-10,-20
SMILES,MRP-1 activ,SDO1 yeast rescue,MRP reversal,IL1B NFkB pot,IL1B cytotox,IL1B NFkB inh
CCOc1ccc(N(CC(=O)Nc2cccc(Cl)c2)S(=O)(=O)c2c(C)noc2C)cc1,-5,-0.95,-46,-9,-30,9
COc1ccc(/C(O)=C2/C(=O)C(=O)N(CCN(C)C)C2c2ccc(C)cc2)cc1Cl (stereo not given),-1,0.47,0,10,-10,-10
O=C(NCc1ccco1)C1CCN(C(=O)c2cc3sccc3n2Cc2ccc(F)cc2)CC1,-2,-1.4,-10,-3,89*,3
Cc1csc(SCC(=O)NCCc2ccc(Cl)cc2Cl)n1,2,-0.16,.,.,.,.
O=C(Nc1ccc2nc(-c3cccs3)[nH]c2c1)c1cccs1,-3,0.15,-11,-6,90*,6
Cc1ccc(C(=O)C2(C)C3c4cc(Br)ccc4OC(=O)C32C(=O)c2ccco2)cc1 (stereo not given),-1,-0.82,10,16,-10,-16
CCCCNC(=O)c1onc(CCl)c1C(=O)OC,-5,0.16,.,4,-38,-4
COc1cc2[nH]c(=O)n(Cc3ccc(C(=O)NC4CCCC4)cc3)c(=O)c2cc1OC,-2,0.09,-32,46*,2,-46
CC(C)CCC1CC(CSC(=N)N)OC1=O (stereo not given),5.1*,0.43,-6,9,-43,-9
O=C(CSc1ncn[nH]1)Nc1ccc2c(c1)CCC2,2,1.5,.,.,.,.
CCC1(C)Cc2c(sc3nnn(CC(=O)Nc4ccccc4)c(=O)c23)CO1 (stereo not given),5.0*,-0.78,.,10,-96,-10
Cc1cccc(C)c1N=Cc1c(O)n(-c2nccs2)c(=O)c2ccccc12,6.2*,-1.3,.,.,.,.
CCOC(=O)NC(NC(=O)OCC)C(=O)c1ccc(F)cc1,-2,0.52,.,-2,30,2
Cc1ccc(S(=O)(=O)N2CC(O)CC2C(=O)OCC(=O)c2ccccc2Cl)cc1C (stereo not given),0,-0.58,.,.,.,.
CC(C)CNC(=O)c1cccc(NC(=O)Cc2ccc(Br)cc2)c1,6.2*,-0.52,.,.,.,.
O=C(/C=C/c1ccccc1)N1CCN(CCN2C(=O)c3cccc4cccc(c34)C2=O)CC1,0,-0.5,.,.,.,.
CCC(C)(C(=O)NC1CCCC1)N(Cc1cccs1)C(=O)c1ccc2c(c1)OCO2 (stereo not given),-3,-0.48,.,.,.,.
COc1cccc(OCc2nnc(SCC(=O)N3c4ccccc4Sc4ccc(Cl)cc43)o2)c1,-3,-0.12,.,.,.,.
CCOc1ccc(-c2c(C(=O)N/N=C/c3ccc(OC)cc3)nnn2-c2nonc2N)cc1,0,0.79,.,.,.,.
C=C1CSc2nc3ccccc3c(=O)n21,-1,0.43,4,8,9,-8
C=CCNc1cc(C(F)(F)F)nc(-c2ccccn2)n1,-3,0.08,.,0,9,0
Cc1cccc(-n2c(N)cc(=O)nc2SCC(=O)Nc2nnc(CC(C)C)s2)c1,3,0.34,-2,-1,3,1
NC(=O)C1(N2CCCCC2)CCN(C(=S)Nc2ccccc2)CC1,0,0.15,.,.,.,.
CCOc1cc(N2CCOCC2)c(OCC)cc1NC(=O)CSc1cccc[n+]1[O-],-1,1.9,15,70*,-13,-70
